Compounds without any hit were thinned out: in the full panel of roughly 79,000, 15% have a hit. Unmarked numbers belong to inactive results. Activity calls are given as the source filed them. Rule as the data show it: active = growth inhibition above about 70%; inactive = the rest.
What was measured:
[1] = NCI Yeast Anticancer Drug Screen. Data for the rad50 strain (AID 155);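 also: 0% = growth of vehicle-only cultures of the same strain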; conditions: S. cerevisiae rad50 strain growth inhibition; at 50.0 µM; active compounds read high
In short: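 DNA repair mutant yeast, compound exposure, growth read-out; inhibition is taken relative to vehicle.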

[2] = NCI Yeast Anticancer Drug Screen. Data for the mec2-1 strain (AID 157); conditions: S. cerevisiae mec2-1 strain, at 50.0 µM, active compounds read high
In short: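 Compounds were applied to mec2-1 yeast cells. Their growth was then compared with that of vehicle-treated cultures to give growth inhibition.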

[3] = NCI Yeast Anticancer Drug Screen. Data for the sgs1 mgt1 strain (AID 161);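 also: 0% = growth of cultures given vehicle only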; conditions: S. cerevisiae sgs1 mgt1 strain, at 50.0 µM, active compounds read high
In short: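 Percent growth inhibition was derived by comparing compound-exposed mutant yeast with vehicle-exposed cultures. The strain carries alterations in DNA damage repair.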

[4] = NCI Yeast Anticancer Drug Screen. Data for the cln2 rad14 strain (AID 165);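 also: 0% = growth equal to vehicle treated cultures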; conditions: S. cerevisiae cln2 rad14 strain, at 50.0 µM, active compounds read high
In short: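 Strain: cln2 rad14 yeast, altered in cell cycle control and DNA damage repair. Read-out: growth inhibition vs vehicle.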

[5] = NCI Yeast Anticancer Drug Screen. Data for the bub3 strain (AID 167); conditions: S. cerevisiae bub3 mutant strain, at 50.0 µM, active compounds read high
In short: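 In this screen, a yeast mutant lacking normal mitotic checkpoint function is challenged with compound. Relative growth versus vehicle gives the inhibition value.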

[6] = NCI Yeast Anticancer Drug Screen. Data for the mlh1 rad18 strain (AID 175); conditions: S. cerevisiae mlh1 rad18 strain growth inhibition; at 50.0 µM; active compounds read high
In short: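 A repair-deficient yeast strain is exposed to test compound, and growth is scored relative to vehicle-treated controls.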

| SMILES | growth inhibition [1] | growth inhibition [2] | growth inhibition [3] | growth inhibition [4] | growth inhibition [5] | growth inhibition [6] |
| --- | --- | --- | --- | --- | --- | --- |
| Oc1ccc(Cl)cc1/C=N\NC(=S)Nc1ccc2cn[nH]c2c1 | -2.7% | 10.1% | 13.9% | -39.4% | 20.8% | 11.3% |
| NC(=O)SCC(N)C(=O)O (centres undefined) | 0.25% | -21.4% | 1.55% | 3.55% | 4.95% | 6.8% |
| Cc1ccc(S(=O)(=O)c2ccc(O)c(C)c2)c(O)c1 (tested in a mixture with another compound) | 36.6% | 22.9% | 35.3% | 45.6% | 33.4% | 50.2% |
| NC(=O)c1csc(NC2OC(CO)C(O)C(O)C2O)n1 (centres undefined) | 23.1% | -8.8% | 0.05% | 14.8% | -0.25% | -0.05% |
| N#CCc1ccc(Nc2cc(=O)[nH]c(=O)[nH]2)cc1 | -7.5% | 1.5% | 3.65% | -35.1% | -7.5% | -7.55% |
| CC1=C(O)c2cn(C)cc2C(=O)C1=O | 26.1% | 24.9% | 18% | 26.6% | 31.9% | 28.3% |
| CN1C(=O)N(C)C2(CCN(CCCCCCF)CC2)C1=O | -10.2% | -19.9% | -34.2% | -6.9% | -18.6% | -29.4% |
| Cc1[nH]c2cc([N+](=O)[O-])ccc2c1C | 0.45% | -35.2% | -10.1% | 21.8% | 1.3% | -0.5% |
| CC(C1=CC=C2[C@@H]3CCC4CC(N(C)C)CC[C@]4(C)C3CC[C@]12C)N(C)C=O (some centres undefined) | 6.8% | 8.6% | -16.2% | 6.35% | 4.45% | 1.65% |
| O=[N+]([O-])c1ccc(P(=O)(Nc2ccc3ccccc3c2)Nc2ccc3ccccc3c2)cc1 | 34.5% | 15.2% | 15.5% | 0.2% | 13.1% | 46.5% |
| CN1CCC(O)(C(C)(C)C)CC1 | -5.05% | -5.15% | 3.65% | 10.9% | -3.7% | -68.9% |
| OC(C/C=N/N=C/CC(O)(C(F)(F)Cl)C(F)(F)Cl)(C(F)(F)Cl)C(F)(F)Cl | 36% | 28.3% | 31.7% | 35.2% | 34.5% | 34.1% |
| O=C1c2cccc3cc([N+](=O)[O-])cc(c23)C(=O)N1Cc1cccnc1 | 42.5% | 15.6% | 38.6% | 19% | 10.5% | 10.8% |
| CC(=O)Nc1ccc(NC(=O)C2CC3C=CC2C3)cc1 (centres undefined) | 7.55% | -11% | -33% | 3.1% | -10.7% | 23.2% |
| O=C1c2ccccc2C(=O)N1CCNc1ccccc1[N+](=O)[O-] | -9.25% | -12.2% | 7% | -22.9% | 6.5% | -19.2% |
| CO[C@H]1C=C[C@]23c4cc5c(cc4CN(CC2O)[C@@H]3C1)OCO5 (some centres undefined) | 8.65% | -11.7% | 26.4% | 12.6% | 2.55% | -20.9% |
| CC(=O)c1c(N)n(C)c(=O)n(C)c1=O | 36% | 2.9% | 3.55% | -47.1% | -14.6% | 17.4% |
| CC[N+](C)(CC)CCOC(=O)c1ccccc1Oc1ccc(C)cc1 | 23.1% | -2.45% | 7.8% | -11.8% | -2.1% | 0.9% |
| CC1(c2ccccc2)CCN(C2CC2)CO1 (centres undefined) | 34.6% | 15.2% | 51.6% | 45.2% | 48.5% | -52% |
| COc1ccc2c(c1)CC/C2=N/O | -10.7% | 3.05% | -4.5% | -21.3% | -22.8% | 2.1% |

| SMILES | growth inhibition [1] | growth inhibition [2] | growth inhibition [3] | growth inhibition [4] | growth inhibition [5] | growth inhibition [6] |
| --- | --- | --- | --- | --- | --- | --- |
| C[C@]12CCC(=O)O[C@@H]1CC[C@@H]1[C@@H]2CC[C@]2(C)[C@@H](O)CC[C@@H]12 | 20.9% | 14% | 42.3% | 32.5% | 27.2% | 23.1% |
| Oc1nc(-c2ccccc2)sc1-c1ccccc1 | -6.05% | 16.9% | -0.5% | -24% | -10.7% | -9.15% |
| O=C(NC1CCCCC1C1CCCCC1)c1ccc(Cl)cc1 (centres undefined) | 1.55% | 2.5% | -1.3% | -10.9% | 7.15% | 6.45% |
| CCCCCOc1ccc(C(=O)OC)cc1 | -25.9% | -5.15% | 6.2% | -22.8% | -0.1% | -20% |
| O=C(/C=C/c1ccc(OCCCOc2ccc(/C=C/C(=O)c3ccccc3)cc2)cc1)c1ccccc1 | 14.3% | -18.1% | -4.25% | -57% | -37.9% | -10.5% |
| CC(=O)/C(=C/n1ccc(=O)[nH]c1=S)C(=O)Nc1ccc(Cl)cc1 | -32% | -7.6% | 4.7% | 11.7% | -20.4% | 3.4% |
| CCOC(=O)CCC(=O)Oc1cccc2c1C(=O)c1c(OC(=O)CCC(=O)OCC)cccc1C2=O | 40.5% | 37% | 9.8% | 17.2% | 6.45% | 47.7% |
| CCN(CC)CCOC(=O)c1c2nc3c(C(=O)OCCN(CC)CC)ccc(C)c3oc-2c(C)c(=O)c1N | 79.5% (active) | 35.9% | 42.1% | -5.2% | 61.9% | 36.3% |
| COC(=O)C(=O)c1c(C2CC2)[nH]c2[nH]n(-c3ccccc3)c(=O)c2c1=O | 11% | 20.1% | 12.4% | -9.2% | -1.1% | 3.6% |
| Cc1cc(C(C)(C)C)ccc1S(=O)(=O)/C=C/c1ccccc1 | -18.6% | -23.1% | -6.1% | 0.45% | -1.7% | -26.1% |
| COc1ccc(C2=C(c3ccccc3)C(=O)C(c3ccccc3)=C2c2ccccc2)cc1 | -12.9% | -12.9% | -8.7% | 13.2% | -1.7% | -6.05% |
| COc1ccc(C(C)=C(C#N)C#N)cc1 | 18.9% | 2.7% | -5.65% | 16.1% | 20.4% | 13.1% |
| C[N+]1(C)CCC(c2ccccc2)(c2ccccc2)C(O)C1 (centres undefined) | -8.85% | 40.7% | 0% | -0.2% | -8.5% | 1.5% |
| CCCC(=O)NC(Nc1cc(C)ccn1)(C(=O)OCC)C(F)(F)F (centres undefined) | -4.85% | 8.5% | 9.1% | 7.4% | 15.8% | -31.9% |
| Cn1ncc2c(N)nc(NCCO)nc21 | 1.1% | 4.75% | -4.75% | -19.1% | 13.7% | -0.2% |
| COc1cc(/C=N/NC(=O)N/N=C/c2cc(OC)c(OC)c(OC)c2)cc(OC)c1OC | -37.9% | -4.8% | -11.1% | 10.9% | 0.95% | 6.4% |
| CCc1cccc(CC)c1NC(=O)c1ccccc1Br | 2.5% | 1.85% | 15.7% | 16.3% | -0.05% | 21.2% |
| COC(=O)/C=C/C=C/C(=O)OC | -4.85% | -1.7% | -2.6% | -41.9% | -30.1% | 3.85% |
| O=C(NCP(=O)(c1ccccc1)c1ccccc1)OCc1ccccc1 | -50.2% | -3.7% | -25.9% | 10.4% | -12.5% | 6.6% |
